The values that follow come from ChEMBL document CHEMBL3988442, “University of Dundee, Small-Polar-MMV Screening Library” (2021).

Each structure is given as a SMILES string. The campaign covered roughly 69,000 compounds. About 420 (0.61%) showed an effect of 50% or more. The full list was thinned out, with strong results kept by preference.

The test deals with T1, Histidine--tRNA ligase (Leishmania infantum) (UniProt A4I591).
T1 sequence (whole entry): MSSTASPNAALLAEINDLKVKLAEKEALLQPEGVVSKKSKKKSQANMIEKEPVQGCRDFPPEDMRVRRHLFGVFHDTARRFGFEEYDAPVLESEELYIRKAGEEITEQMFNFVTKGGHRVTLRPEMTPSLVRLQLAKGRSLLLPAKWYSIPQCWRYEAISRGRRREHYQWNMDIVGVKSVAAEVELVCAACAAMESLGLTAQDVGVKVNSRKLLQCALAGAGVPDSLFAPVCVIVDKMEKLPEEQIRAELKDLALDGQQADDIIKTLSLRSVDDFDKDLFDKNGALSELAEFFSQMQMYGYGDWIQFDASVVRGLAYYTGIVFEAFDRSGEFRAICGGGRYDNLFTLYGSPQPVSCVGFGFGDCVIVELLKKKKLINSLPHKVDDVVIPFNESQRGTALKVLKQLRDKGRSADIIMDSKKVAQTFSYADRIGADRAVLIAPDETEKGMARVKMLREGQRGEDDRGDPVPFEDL
The test can be described thus: Leishmania infantum Histidine tRNA synthetase (LdHisRS). The class given is functional. More on the design: scale not given: in the data most compounds retested in dose-response had high values. Particulars: 30 µM.
Take `Cc1c(CN2CCCCC2)c(O)n(CCO)c(=O)c1C#N`: the Percent Effect was determined as 55.9%.

In the case of `CC(C)NC(=O)N1CCC(c2nnc3n2CCNC3)CC1`, the Percent Effect stood at 74.5%.

As to `Cn1cc(C(=O)N[C@H]2CN(Cc3nccs3)[C@@H]3CCCO[C@H]23)cn1`, the Percent Effect came to 28.6%.

Regarding `Cc1ccc2c(c1)C1(CC2)CCN(c2nncs2)CC1`, the Percent Effect amounted to 24.8%.

With `CC(C)c1n[nH]c(C(=O)Nc2ccccn2)c1Br`, the Percent Effect amounted to 0%.

As for `Cc1nc(N2CCCC2)nc2c1CCN(C(=O)C1CCC1)CC2`, the Percent Effect was 51.3%.

In the case of `CC(C)C(C)NC(=O)Nc1cccn(C)c1=O` (stereo unspecified), the Percent Effect was found to be 63.4%.

Turning to `c1cncc(-c2ccc3c(c2)CCC32CCN(Cc3ccco3)CC2)c1`, the Percent Effect is 44%.

Consider `CC(=O)N1CCCCC1c1nnc2n1CCNC2` (stereo unspecified), for which the Percent Effect came out at 2.76%.

With `O=C1CC2(CCN(Cc3ccc(C(F)(F)F)nc3)CC2)CN1`, the Percent Effect turned out to be 15.4%.

On to `Cc1cnc(C(=O)N2CCC(COCc3ccccc3)C2)cn1` (stereo unspecified), for which the Percent Effect is 2.67%.

Consider `CCN1C[C@H]2C3(CCN(S(C)(=O)=O)CC3)CC[C@@]2(C(=O)N(C)C)C1`, for which the Percent Effect was 12%.

For the molecule `O=C(N[C@@H]1CN(Cc2ccoc2)C[C@@H]2CCCO[C@@H]21)C1CCC1`, the Percent Effect was 11.8%.

On to `CC(=O)Nc1ccc2nc(-c3nccn3CC(C)(C)CO)ccc2c1`, for which the Percent Effect amounted to 10.6%.

For the molecule `Cc1ccsc1C(=O)Nc1cnn(CC(=O)NC2CCCC2)c1`, the Percent Effect turned out to be 3.23%.

With `Cc1ccc(S(=O)(=O)Nc2ccc(=O)n(C)c2)cc1`, the Percent Effect was determined as 77.5%.

Consider `CN(Cc1nc(N)c2ccccc2n1)CC1CCCN1c1cccnn1` (stereo unspecified), for which the Percent Effect amounted to 21.3%.

With `O=C(NCc1ccco1)[C@@H]1CC[C@@H]2[C@@H](CCN2CC2CC2)O1`, the Percent Effect worked out at 23.3%.

As for `O=C(NC1CCCC1)N1C[C@H]2CN(c3ccncc3)C[C@@]2(C(=O)O)C1`, the Percent Effect amounted to -1.96%.

As for `CS(=O)(=O)N1CCCC(Cc2ccnc3ccncc23)CC1` (stereo unspecified), the Percent Effect is 80.2%.

On to `CN(C)C(=O)CO[C@H]1CN(Cc2ccccc2)[C@@H]2CCCO[C@H]12`, for which the Percent Effect came out at 20.6%.

`N#Cc1ccsc1N1CCC(Sc2ccncc2)C1=O` (stereo unspecified): the Percent Effect was determined as 53.1%.

Regarding `CN(C)CCNC(=O)C1Cc2nc(-c3ccsc3)sc2N1CC1CC1` (stereo unspecified), the Percent Effect came to 22.2%.

On to `Cc1noc([C@@H]2C[C@H]3CN(CC4CCOCC4)C[C@H]3O2)n1`, for which the Percent Effect amounted to 10.5%.

For the molecule `Cc1cccc(CN2C[C@@H]3OCCN(CC(=O)N(C)C)[C@@H]3C2)c1`, the Percent Effect is 13.5%.

`CC(C)CN1C[C@H]2CCN(C(=O)C3CCCO3)CC[C@H]2S1(=O)=O` (stereo partly specified): the Percent Effect worked out at 13.8%.

Take `Cn1nc2c(cc1=O)CN(Cc1nc(N)c3ccccc3n1)CC2`: the Percent Effect was 43.5%.

For the molecule `CCn1cc(C(=O)N2C[C@H]3C[C@H](Oc4ccccc4)C[C@H]3C2)cn1`, the Percent Effect amounted to 11.5%.

On to `O=C(c1cncc(N2CCC3(CCCNC3)C2)n1)N1CCCC1` (stereo unspecified), for which the Percent Effect was 56.7%.

As for `O=C(c1ccccn1)N1CC[C@H]2C(=O)N(c3ccsc3)CCO[C@H]2C1`, the Percent Effect stood at 18%.

As to `Cc1ccncc1C(=O)N1CC[C@@]2(O)CCN(C3CCCCC3)C[C@H]2C1`, the Percent Effect is 14.5%.

In the case of `Cn1nc2c(cc1=O)CN(c1ncnc3sccc13)CC2`, the Percent Effect is 100%.

Turning to `Cc1nc([C@H]2C[C@H]3CN(C(=O)c4cc(C)c(C)s4)CC[C@@H]3O2)no1`, the Percent Effect is 20.6%.

As for `C(=C\c1ccc(CN2CCCC2)cn1)/c1ccccc1`, the Percent Effect amounted to 22.6%.

For `Cc1cccc(CO[C@@H]2C[C@H]3CN(C(=O)c4cnccn4)CCN3C2)n1`, the Percent Effect was 12.3%.

Regarding `O=C(NC1CCCC1)N1C[C@H]2CN(c3ccccn3)C[C@@]2(C(=O)O)C1`, the Percent Effect was determined as 3.92%.

For the molecule `CC(C)N1C[C@@H]2OCC(=O)N(Cc3ccccc3)[C@@H]2C1`, the Percent Effect came out at 8.11%.

Turning to `CCOC1CCN(C(=O)NCc2ccc(CN3CCOCC3)cc2)CC1`, the Percent Effect stood at 13.5%.

`COc1cccc([C@@H]2N[C@H](c3nccs3)Cc3ccsc32)c1OC`: the Percent Effect was determined as 9.86%.

In the case of `O=C(C1=NN(Cc2ccccc2)c2ccccc2S1(=O)=O)N1CCCC1`, the Percent Effect worked out at 53.9%.

As to `CN(C)CCN1C(=O)C[C@@H]2[C@@H]1CCN2S(=O)(=O)c1ccccc1`, the Percent Effect was found to be 13.6%.

Consider `O=C(NCc1cccnc1N1CCc2ccccc2C1)c1cnc[nH]1`, for which the Percent Effect is 18.6%.

Take `Cc1cc(C)cc(OCCC(=O)NC2CC(=O)N(C)C2)c1` (stereo unspecified): the Percent Effect stood at 74.7%.

For the molecule `O=C(c1ccccc1)N1CC[C@H]2C[C@@H](c3nnc(C4CC4)o3)O[C@@H]2C1`, the Percent Effect is 13.6%.

For the molecule `Cc1nc(C(=O)N2CCN(S(C)(=O)=O)[C@@H]3CS(=O)(=O)C[C@@H]32)cs1`, the Percent Effect was 18.7%.

With `c1ccc(-n2ncc(CNCC3CCCN3c3cccnn3)n2)cc1` (stereo unspecified), the Percent Effect was found to be 65.2%.

Turning to `Cc1nnc(N2C[C@H](OCc3cccnc3)[C@H]3OCCC[C@H]32)s1`, the Percent Effect turned out to be 24.3%.

For `Cc1cc(CC(C)Nc2nc(-c3cccnc3)nc3c2CNC3)[nH]n1` (stereo unspecified), the Percent Effect came to 22.9%.

On to `CCn1nc2c(cc1=O)CN(CC(=O)N(C)c1nccs1)CC2`, for which the Percent Effect was 5.56%.

`CC(C)n1ncc2c1NC(=O)CC2c1ccccc1Cl` (stereo unspecified): the Percent Effect stood at 22.5%.

For `CCn1nc2c(cc1=O)CN(CC(=O)Nc1cc(C(C)C)no1)CC2`, the Percent Effect worked out at 21.2%.

`O=C(C1CCOCC1)N1C[C@H]2CCC[C@@]2(COc2ccccn2)C1`: the Percent Effect was 0%.

Take `COc1ccc(CN2C[C@H]3CN(Cc4ccncc4)C(=O)[C@H]3C2)cc1`: the Percent Effect is 21.4%.

On to `Cc1cc(C(=O)N2C[C@@H]3CCCO[C@@H]3[C@H](N(C)C(C)C)C2)c(C)[nH]1`, for which the Percent Effect is 11.5%.

As for `CCC1CN(CC(=O)N2CCC2)CCN1CCOC` (stereo unspecified), the Percent Effect was 28.6%.

With `NCC1Cc2cc(-c3nccc(N4CCC(O)CC4)n3)cc(F)c2O1` (stereo unspecified), the Percent Effect was determined as 51.4%.
